For eleven compounds, Percent Effect results are on record in ChEMBL document CHEMBL3988442, “University of Dundee, Small-Polar-MMV Screening Library” (2021).

For some of these results: Potency and affinity values are given separately.

Set-up in all cases: scale not given: direction of the effect not stated beside the values
The target in assay [1] is Protein translocase subunit SecA (Escherichia coli (strain K12)) (UniProt P10408). Briefly: Assay to Identify E. coli SecA ATPase Inhibitors. Particulars: 30 µM. The format is functional.
Assay [2] concerns the target T1, Ubiquitin-activating enzyme e1, putative (Leishmania donovani (strain BPK282A1)) (UniProt E9BSI1).
T1 sequence (whole entry): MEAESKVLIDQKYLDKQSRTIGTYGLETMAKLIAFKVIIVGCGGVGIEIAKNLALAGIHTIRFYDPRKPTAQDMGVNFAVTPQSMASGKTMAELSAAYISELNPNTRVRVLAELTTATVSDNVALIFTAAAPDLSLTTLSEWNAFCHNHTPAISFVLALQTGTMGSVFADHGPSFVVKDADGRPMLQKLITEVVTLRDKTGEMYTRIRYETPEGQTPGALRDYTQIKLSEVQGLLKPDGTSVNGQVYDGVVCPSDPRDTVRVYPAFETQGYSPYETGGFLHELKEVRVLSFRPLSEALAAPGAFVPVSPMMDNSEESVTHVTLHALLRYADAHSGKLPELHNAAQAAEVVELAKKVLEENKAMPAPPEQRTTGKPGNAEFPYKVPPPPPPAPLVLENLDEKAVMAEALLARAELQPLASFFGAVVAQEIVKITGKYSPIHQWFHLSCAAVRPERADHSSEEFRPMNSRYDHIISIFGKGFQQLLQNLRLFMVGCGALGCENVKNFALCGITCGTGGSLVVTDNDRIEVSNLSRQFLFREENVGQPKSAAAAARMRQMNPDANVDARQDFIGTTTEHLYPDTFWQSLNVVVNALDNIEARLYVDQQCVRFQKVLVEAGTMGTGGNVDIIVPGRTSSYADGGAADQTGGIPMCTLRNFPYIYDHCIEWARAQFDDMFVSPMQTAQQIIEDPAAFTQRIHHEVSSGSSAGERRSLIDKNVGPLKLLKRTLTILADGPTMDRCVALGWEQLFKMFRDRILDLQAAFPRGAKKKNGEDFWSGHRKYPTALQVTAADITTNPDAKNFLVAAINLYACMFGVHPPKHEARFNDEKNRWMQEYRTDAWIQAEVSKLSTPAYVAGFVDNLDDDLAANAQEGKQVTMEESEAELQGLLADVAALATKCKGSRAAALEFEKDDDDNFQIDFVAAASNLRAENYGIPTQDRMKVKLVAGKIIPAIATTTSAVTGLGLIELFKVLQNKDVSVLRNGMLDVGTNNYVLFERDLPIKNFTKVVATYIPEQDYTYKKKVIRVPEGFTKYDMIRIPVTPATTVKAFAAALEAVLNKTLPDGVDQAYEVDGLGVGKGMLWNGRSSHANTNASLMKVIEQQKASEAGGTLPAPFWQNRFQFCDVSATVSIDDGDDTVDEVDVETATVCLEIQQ
Briefly: Leishmania donovani Ubiquitin Activating Enzyme (LdE1). Particulars: 30 µM. The format is functional.

Assay [3] has as its target AMP-activated protein kinase, AMPK (Homo sapiens) (UniProt P54646+O43741+P54619+Q9UGJ0+Q9Y478+Q13131+Q9UGI9). Nature of the assay: AMP-dependent Kinase enzyme assay. An in vitro enzyme assay that detects ADP turnover that is directly proportional to AMPK activity. This uses naive AMPK that is activated during the assay with MK-8722. Conditions: 30 µM. The format is functional.

Assay [4] concerns the target Sialic acid-binding Ig-like lectin 9 (Homo sapiens) (UniProt Q9Y336). Briefly: Hs-Siglec9 ALPHAscreen SOP 20170721. Particulars: 10 µM.
The subject of a further assay is Trypanosoma cruzi. Briefly: Trypanosoma cruzi phosphomannomutase and mannose-1-phosphate guanylyltransferase assay. The format is functional. Particulars: 10 µM.
Assay [5] concerns the target T2, Arginase-2, mitochondrial (Homo sapiens) (UniProt P78540).
T2 sequence (whole entry): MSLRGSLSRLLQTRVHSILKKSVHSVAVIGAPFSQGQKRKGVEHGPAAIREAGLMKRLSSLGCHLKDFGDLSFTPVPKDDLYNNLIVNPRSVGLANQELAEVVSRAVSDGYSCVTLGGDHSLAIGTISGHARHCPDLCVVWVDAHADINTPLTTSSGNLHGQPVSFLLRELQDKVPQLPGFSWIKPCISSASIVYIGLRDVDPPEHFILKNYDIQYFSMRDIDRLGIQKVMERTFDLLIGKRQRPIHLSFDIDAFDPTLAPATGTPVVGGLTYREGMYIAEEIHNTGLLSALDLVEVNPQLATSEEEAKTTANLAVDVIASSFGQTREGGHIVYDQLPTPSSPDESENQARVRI
Nature of the assay: in vitro enzyme assay to detect the production of urea directly proportional to the activity of Arginase II. Further: in the data most compounds retested in dose-response had high values. The format is functional. Particulars: 33.3 µM.

Assay [6] concerns the target T3, Proteasome subunit beta (Trypanosoma cruzi) (UniProt O96673).
T3 sequence (whole entry): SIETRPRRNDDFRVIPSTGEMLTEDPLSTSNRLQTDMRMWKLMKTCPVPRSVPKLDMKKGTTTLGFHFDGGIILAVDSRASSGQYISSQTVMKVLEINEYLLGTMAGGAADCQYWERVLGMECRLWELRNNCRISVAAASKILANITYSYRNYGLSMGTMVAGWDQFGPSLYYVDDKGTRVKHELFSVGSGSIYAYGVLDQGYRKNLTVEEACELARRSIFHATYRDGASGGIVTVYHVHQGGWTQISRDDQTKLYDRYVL
Briefly: Trypanosoma cruzi proteasome chymotrypsin-like activity (TcProtChymo) assay. Further: in the data most compounds retested in dose-response had high values. The format is functional. Conditions: 9.37 µM.

The species named for another assay is Homo sapiens. Nature of the assay: To identify inhibition of the IFN signalling (Jak-Stat) pathway via expression of an eGFP reporter gene under the control of an IFN-stimulated response element (ISRE) containing MxA promoter. Conditions: 30 µM. The format is functional. A general note: A reporter such as luciferase makes a cellular process visible.
The target of assay [7] is T4, Tyrosyl-tRNA synthetase, putative (Trypanosoma cruzi (strain CL Brener)) (UniProt Q4DSP6).
T4 sequence (whole entry): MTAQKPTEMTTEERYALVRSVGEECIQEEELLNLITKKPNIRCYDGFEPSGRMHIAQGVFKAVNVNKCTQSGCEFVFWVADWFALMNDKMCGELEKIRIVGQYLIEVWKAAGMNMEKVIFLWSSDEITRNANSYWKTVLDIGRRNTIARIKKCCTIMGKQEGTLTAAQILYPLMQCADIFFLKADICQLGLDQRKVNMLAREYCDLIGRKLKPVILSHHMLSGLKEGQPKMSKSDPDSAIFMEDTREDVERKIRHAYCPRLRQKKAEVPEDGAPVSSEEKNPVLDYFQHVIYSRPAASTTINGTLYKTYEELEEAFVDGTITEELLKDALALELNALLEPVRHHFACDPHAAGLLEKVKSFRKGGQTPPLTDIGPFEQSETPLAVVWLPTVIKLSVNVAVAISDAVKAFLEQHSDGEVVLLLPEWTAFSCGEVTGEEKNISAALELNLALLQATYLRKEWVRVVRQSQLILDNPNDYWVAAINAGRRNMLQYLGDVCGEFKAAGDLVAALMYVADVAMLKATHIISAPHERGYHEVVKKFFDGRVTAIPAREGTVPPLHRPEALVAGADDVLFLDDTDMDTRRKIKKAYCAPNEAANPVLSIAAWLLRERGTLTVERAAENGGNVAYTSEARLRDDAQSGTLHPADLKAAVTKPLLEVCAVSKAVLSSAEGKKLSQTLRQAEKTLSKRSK
Nature of the assay: Trypanosoma cruzi tyrosyl tRNA synthetase (TcYRS) _High Tyrosine SOP. Further: in the data most compounds retested in dose-response had high values. The format is functional. Particulars: 30 µM.

The target in assay [8] is T4, Tyrosyl-tRNA synthetase, putative (Trypanosoma cruzi (strain CL Brener)). Briefly: Trypanosoma cruzi tyrosyl tRNA synthetase (TcYRS) SOP. The format is functional. Particulars: 30 µM.
For assay [9], the target named is Chromo domain-containing protein 1 (Saccharomyces cerevisiae (strain ATCC 204508 / S288c) (Baker's yeast)) (UniProt P32657). Nature of the assay: ScCHD-1 Enzyme Inhibition Assay. Further: in the data most compounds retested in dose-response had high values. Particulars: 30 µM. The format is functional.
Chromo domain-containing protein 1 (Saccharomyces cerevisiae (strain ATCC 204508 / S288c) (Baker's yeast)), sequence (P32657 whole entry, the tested form may be a part): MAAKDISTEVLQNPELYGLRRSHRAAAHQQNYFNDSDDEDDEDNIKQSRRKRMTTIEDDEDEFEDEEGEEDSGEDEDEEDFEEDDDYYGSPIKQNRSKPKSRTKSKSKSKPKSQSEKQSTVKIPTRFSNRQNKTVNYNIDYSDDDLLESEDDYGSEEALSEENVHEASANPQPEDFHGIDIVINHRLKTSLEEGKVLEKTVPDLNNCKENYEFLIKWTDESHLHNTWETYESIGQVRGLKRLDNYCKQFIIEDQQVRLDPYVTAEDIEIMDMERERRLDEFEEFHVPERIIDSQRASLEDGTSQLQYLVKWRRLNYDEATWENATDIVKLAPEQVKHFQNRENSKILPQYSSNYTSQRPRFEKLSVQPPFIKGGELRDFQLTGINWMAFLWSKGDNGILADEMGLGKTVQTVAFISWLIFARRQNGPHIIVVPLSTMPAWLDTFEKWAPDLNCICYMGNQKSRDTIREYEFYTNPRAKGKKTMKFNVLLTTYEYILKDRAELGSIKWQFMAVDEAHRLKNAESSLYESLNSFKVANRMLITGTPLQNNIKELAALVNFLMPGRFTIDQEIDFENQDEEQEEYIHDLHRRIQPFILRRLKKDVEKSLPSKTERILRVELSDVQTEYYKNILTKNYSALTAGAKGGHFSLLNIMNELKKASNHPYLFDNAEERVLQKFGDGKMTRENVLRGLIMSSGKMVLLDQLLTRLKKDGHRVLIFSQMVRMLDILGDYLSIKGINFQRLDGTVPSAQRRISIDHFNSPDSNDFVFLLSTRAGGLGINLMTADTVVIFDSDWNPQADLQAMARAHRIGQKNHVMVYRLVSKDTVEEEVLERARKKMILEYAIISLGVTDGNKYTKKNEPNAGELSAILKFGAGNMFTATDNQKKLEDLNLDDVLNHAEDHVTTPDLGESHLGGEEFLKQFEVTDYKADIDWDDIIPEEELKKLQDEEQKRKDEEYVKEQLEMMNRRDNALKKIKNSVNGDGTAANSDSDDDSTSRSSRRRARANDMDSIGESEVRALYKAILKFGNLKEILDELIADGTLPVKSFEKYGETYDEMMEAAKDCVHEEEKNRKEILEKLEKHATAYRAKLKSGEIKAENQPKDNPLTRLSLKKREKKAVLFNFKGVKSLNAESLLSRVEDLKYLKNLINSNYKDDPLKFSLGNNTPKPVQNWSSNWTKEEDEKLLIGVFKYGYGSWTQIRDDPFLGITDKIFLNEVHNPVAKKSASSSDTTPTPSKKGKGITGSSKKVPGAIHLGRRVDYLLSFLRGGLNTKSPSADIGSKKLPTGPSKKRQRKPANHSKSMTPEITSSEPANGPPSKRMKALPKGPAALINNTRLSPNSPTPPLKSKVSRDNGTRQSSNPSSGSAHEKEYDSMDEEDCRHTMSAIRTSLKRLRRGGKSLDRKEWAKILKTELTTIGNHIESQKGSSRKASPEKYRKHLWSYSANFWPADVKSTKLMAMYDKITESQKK

Sialic acid-binding Ig-like lectin 9 (Homo sapiens), sequence (Q9Y336 whole entry): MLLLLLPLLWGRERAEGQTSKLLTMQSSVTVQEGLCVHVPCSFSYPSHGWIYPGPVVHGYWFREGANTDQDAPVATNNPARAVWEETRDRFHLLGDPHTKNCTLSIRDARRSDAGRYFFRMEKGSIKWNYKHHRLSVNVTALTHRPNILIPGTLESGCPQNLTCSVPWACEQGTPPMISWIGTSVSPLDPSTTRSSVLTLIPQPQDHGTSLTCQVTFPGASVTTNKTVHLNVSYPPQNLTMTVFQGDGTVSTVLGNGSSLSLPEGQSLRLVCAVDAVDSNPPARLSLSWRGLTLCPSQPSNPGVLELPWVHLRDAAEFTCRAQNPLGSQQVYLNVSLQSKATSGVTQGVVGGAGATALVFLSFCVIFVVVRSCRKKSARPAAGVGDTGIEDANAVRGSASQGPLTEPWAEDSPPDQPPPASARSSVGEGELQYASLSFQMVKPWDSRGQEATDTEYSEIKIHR
Protein translocase subunit SecA (Escherichia coli (strain K12)), sequence (P10408 whole entry): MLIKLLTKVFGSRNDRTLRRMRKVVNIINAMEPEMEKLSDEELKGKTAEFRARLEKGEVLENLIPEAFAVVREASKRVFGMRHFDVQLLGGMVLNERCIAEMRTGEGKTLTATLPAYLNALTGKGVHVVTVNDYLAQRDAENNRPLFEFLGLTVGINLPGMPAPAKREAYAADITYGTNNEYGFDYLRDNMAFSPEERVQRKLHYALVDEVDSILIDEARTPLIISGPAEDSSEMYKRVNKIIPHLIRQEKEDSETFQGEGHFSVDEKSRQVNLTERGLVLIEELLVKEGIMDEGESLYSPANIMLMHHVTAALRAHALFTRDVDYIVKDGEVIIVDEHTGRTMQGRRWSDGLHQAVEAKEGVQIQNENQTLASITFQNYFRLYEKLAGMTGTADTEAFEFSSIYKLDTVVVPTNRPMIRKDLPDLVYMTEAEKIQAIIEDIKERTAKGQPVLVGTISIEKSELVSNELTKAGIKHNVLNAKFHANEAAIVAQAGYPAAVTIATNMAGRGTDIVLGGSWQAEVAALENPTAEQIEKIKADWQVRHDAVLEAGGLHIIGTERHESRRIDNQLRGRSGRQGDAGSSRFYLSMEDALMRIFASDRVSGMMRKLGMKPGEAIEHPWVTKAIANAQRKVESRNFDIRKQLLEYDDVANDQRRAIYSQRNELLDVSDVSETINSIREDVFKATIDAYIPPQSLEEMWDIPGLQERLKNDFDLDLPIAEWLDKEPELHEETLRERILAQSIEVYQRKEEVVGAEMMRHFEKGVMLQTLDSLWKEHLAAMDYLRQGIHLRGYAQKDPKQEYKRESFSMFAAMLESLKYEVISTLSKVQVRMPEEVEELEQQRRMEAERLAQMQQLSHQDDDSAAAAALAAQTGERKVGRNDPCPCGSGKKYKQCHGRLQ

On to `CCCNC(=O)CNc1cc(C#N)ccc1OCC`, for which the Percent Effect in assay [1] is -6.04%; in assay [2] it was 22.8%; in assay [3], -6.15%; in assay [4], 3.16%; with Trypanosoma cruzi it was 4.82%; in [5], -6.46%. The Percent Effect in assay [6] is 11.7%; in the assay filed under Homo sapiens, 11.7%; in [7], 4.43%; in [8], 21.5%; in assay [9], -7.89%.

Turning to `Cc1cccc(N2CCN(C(=O)CN3CCN(CCO)CC3)CC2)c1`, the Percent Effect in [1] is -7.92%; in assay [2], 8.22%; in assay [3] it was 2.85%; in assay [4], 6.75%; in the assay with Trypanosoma cruzi, 3.37%; in assay [5] it was 0.798%. The Percent Effect in assay [6] was 3.51%; in the assay filed under Homo sapiens it was 10.3%; in assay [7], 9.38%; in assay [8], 21%; in [9] it was -0.672%.

Consider `CCCNC(=O)CNc1ccc(C(=O)N2CCCCC2C)cc1C` (stereo unspecified), for which the Percent Effect in assay [1] is -7.8%; in assay [2], 18.2%; in [3] it was 1.99%; in assay [4], -9.58%; in the assay on Trypanosoma cruzi, -8.99%; in assay [5], 0.712%. Further, the Percent Effect is 8.62% in assay [6]; 35.5% in the assay filed under Homo sapiens; 5.83% in assay [7]; 12.2% in [8]; -8% in assay [9].

`COC(C(=O)N1CCCN(Cc2cscn2)CC1)c1ccccc1` (stereo unspecified): the Percent Effect is -0.131% in assay [1]; 21.1% in assay [2]; -3.46% in [3]; -3.88% in assay [4]; 4.89% with Trypanosoma cruzi; -5.36% in assay [5]. In addition, the Percent Effect in assay [6] was 23.2%; in the assay filed under Homo sapiens, 6.84%; in assay [7], 5.39%; in [8], 24.4%; in assay [9], -9.91%.

For the compound `c1coc(CN2C[C@H](OCC3CCOCC3)[C@H]3COC[C@H]32)c1`, the Percent Effect is -3.71% in assay [1]; 8.11% in assay [2]; 6.46% in assay [3]; -3.04% in assay [4]; -3.23% with Trypanosoma cruzi; -0.955% in [5]. Besides, the Percent Effect in assay [6] stood at 15.3%; in the assay listed under Homo sapiens, 13.1%; in [7] it was 0%; in [8], 12.8%; in assay [9], 1.07%.

With `CN(Cc1ccccc1O)C(=O)NC1CCCN(c2ncccn2)C1` (stereo unspecified), the Percent Effect in assay [1] is -1.53%; in [2], 15.8%; in assay [3], 0.343%; in assay [4] it was -3.02%; in the assay with Trypanosoma cruzi, -7.89%; in assay [5] it was -1.53%. Besides, the Percent Effect in assay [6] was 6.01%; in the assay listed under Homo sapiens it was 26.3%; in [7] it was 2.45%; in [8], 7.32%; in assay [9] it was -8.65%.

For the compound `Cc1nc(CN(C)C2CCN(Cc3nc4ccccc4s3)C2)no1` (stereo unspecified), the Percent Effect is -6.59% in [1]; 5.26% in assay [2]; -8.48% in assay [3]; 14.1% in assay [4]; 4.95% in the assay with Trypanosoma cruzi; 1.8% in assay [5]. Further, the Percent Effect is 3.81% in [6]; -14.2% in the assay listed under Homo sapiens; 10.3% in assay [7]; 25.9% in assay [8]; -8.21% in assay [9].

For the compound `O=C(C1CCOC1)N1C[C@H]2CN(Cc3nccs3)C[C@H]2C1` (stereo partly specified), the Percent Effect in assay [1] is -7.06%; in [2] it was 5.41%; in assay [3], 2.27%; in assay [4], -7.15%; in the assay with Trypanosoma cruzi, -3.81%; in assay [5], -6.69%. The Percent Effect was 15.7% in [6]; -4.44% in the assay filed under Homo sapiens; 0% in assay [7]; 2.56% in [8]; -2.08% in assay [9].

In the case of `COCC1CC2(CCN(C(=O)c3cccn3C)CC2)CN1C(C)C` (stereo unspecified), the Percent Effect is -2.49% in assay [1]; -13.5% in assay [2]; 4.17% in assay [3]; -2.06% in assay [4]; 1.37% in the assay on Trypanosoma cruzi; -1.67% in [5]. Also, the Percent Effect in assay [6] is 0.761%; in the assay filed under Homo sapiens, -12.3%; in [7], 7.92%; in [8] it was 3.66%; in assay [9], -4.39%.

Take `CC(C(=O)NCc1ccc(N2CCNC(=O)C2)cc1)n1cncn1` (stereo unspecified): the Percent Effect in assay [1] was -6.76%; in assay [2], 26%; in assay [3], -36.6%; in assay [4], 17.6%; with Trypanosoma cruzi, 8.24%; in assay [5] it was 1.42%. The Percent Effect is 5.57% in assay [6]; 14.6% in the assay filed under Homo sapiens; 5.83% in assay [7]; 21.9% in assay [8]; -12.2% in [9].

For the compound `COc1cc(OC)c(C2Nc3cc(Cl)ccc3C3=NCCN32)cc1OC` (stereo unspecified), the Percent Effect in assay [1] is -5.59%; in assay [2], -8%; in assay [3], -2.93%; in [4], 2.92%; in the assay with Trypanosoma cruzi, 6.89%; in [5] it was -3.5%. For the same compound, the Percent Effect in assay [6] is 1.32%; in the assay filed under Homo sapiens it was -10.9%; in assay [7], 7.45%; in assay [8] it was 14.1%; in assay [9], -5.67%.
